High-throughput results as filed in PubChem.
esBAF inh – SWI/SNF esBAF complex inhibition | reporter increase, % at 12.5 µM | 350,000 compounds, 2% hits | mouse ES cells, Bmi1-luciferase knock-in reporter, 24 h; 100% = twice the neutral-well signal | AID 602393; in the data active = activation above about 40%; inconclusive = no clear call, values can overlap the other calls;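 note: a rise in the Bmi1 reporter signal indicates esBAF inhibition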
Statin myotox sup – suppressors of simvastatin-induced myotoxicity in C2C12 myotubes; 330,000 compounds, 0.78% hits; ATP luminescence, 48 h; scaled: DMSO 0, geranylgeraniol control 100; rescue of ATP level, % at 7.49 µM; AID 602340;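 active = mean ATP rescue above about 67%, or every replicate alone reaching that limit, limit read from the data, passing the limit was not always enough; inconclusive = no clear call, values can overlap the other calls; inactive = mean under the limit and some replicate under it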;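 note: myotubes were challenged with 10 µM simvastatin during compound exposure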
MITF act – MITF TRPM1 promoter activation in melanoma cells; SK-MEL-5 TRPM1-promoter luciferase, 24 h; % of positive control, neutral wells = 0; activation, % at 12.5 µM; 300,000 compounds, 0.75% hits; AID 588334;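 active = mean activation of at least 80% with every replicate also reaching 80%; inconclusive = mean reaches 80% but some replicate falls short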
Wnt bcat act – activates Wnt/beta-catenin signaling in a reporter cell assay. activator, plate reader. activation, % at 9.35 µM. 300,000 compounds, 1.2% hits. AID 743398; in the data active = activation above about 30%, passing the limit was not always enough; inconclusive = no clear call, values can overlap the other calls
LMP1 NFkB inh – reduces LMP1-driven NF-kappaB luciferase signal; LMP1-induced NF-kappaB luciferase reporter cells, luminescence; inhibition, % at 12.5 µM; 350,000 compounds, 0.69% hits; in the data active = inhibition above about 41%; inconclusive = no clear call, values can overlap the other calls
TRPM1 prom inh – reduces MITF-dependent TRPM1 promoter luciferase signal. 330,000 compounds, 0.83% hits. SK-MEL-5 TRPM1 promoter luciferase, 24 h. inhibition, % at 12.5 µM;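 active = mean inhibition across replicates of 60% or more, whatever share of single replicates reaches that level; inconclusive = some that reach 60%, reason not given; inactive = mean inhibition across replicates below 60%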
Hits are given with their value. Rows were chosen to be rich in hits. Some 4% of all compounds tested hit in one or more screens of this group.

CCSc1nc2c(c(=O)[nH]c(=O)n2C)n1C was read as esBAF inh inactive, Statin myotox sup inactive, Wnt bcat act inactive, LMP1 NFkB inh inactive and TRPM1 prom inh inactive.
`O=C(COc1ccc2c(c1)CCC2)NCc1ccccc1` gave MITF act inactive, Wnt bcat act inactive, LMP1 NFkB inh inactive and TRPM1 prom inh inactive.
Screening O=C(N/N=C/c1ccccc1)c1ccc2c(c1)OCO2 returned esBAF inh inactive, Statin myotox sup inactive, MITF act inactive, Wnt bcat act inactive, LMP1 NFkB inh inactive and TRPM1 prom inh inactive.
Screening CC(=O)NC(CC(C)C)C(=O)NC(Cc1ccccc1)C(N)=O (stereo not given) returned esBAF inh inactive.
Fc1ccccc1COc1ccc(/C=N/n2cnnc2)cc1 was read as esBAF inh inactive, Statin myotox sup inactive, Wnt bcat act 36.8, LMP1 NFkB inh inactive and TRPM1 prom inh inactive.
For O=C(NC1CCCC1)c1cccc2c1C(=O)c1ccc(N3CCCCC3)cc1S2(=O)=O the results were esBAF inh 50, Statin myotox sup inactive, Wnt bcat act inactive and LMP1 NFkB inh inactive.
`Cc1cc2oc(=O)cc(Cn3ncc(Cl)c(Cl)c3=O)c2cc1Cl` gave esBAF inh inactive, Statin myotox sup inactive, MITF act inactive, LMP1 NFkB inh inactive and TRPM1 prom inh 83.4.
COCC(=O)N1C[C@H](C)[C@H](OC)CN(C)C(=O)c2ccc(NC(=O)c3ccc(F)cc3)cc2OC[C@H]1C was read as esBAF inh inactive and Statin myotox sup inactive.
Screening O=C(NCCc1c[nH]c2ccccc12)c1cc(Cl)c2c(c1)OCO2 returned esBAF inh 47, Statin myotox sup inactive, MITF act 113, Wnt bcat act 36, LMP1 NFkB inh inactive and TRPM1 prom inh inactive.
CC(C)NC(=O)COc1ccc(S(=O)(=O)N(C)Cc2ccccc2)cc1 was read as esBAF inh inactive, Statin myotox sup inactive, MITF act inactive, Wnt bcat act 44, LMP1 NFkB inh inactive and TRPM1 prom inh inactive.
Cc1ccccc1NC(=S)NCC1CCN(C(C)c2ccccc2)C1 (stereo not given) was read as esBAF inh inactive, Statin myotox sup inactive, MITF act inactive, Wnt bcat act 46, LMP1 NFkB inh inactive and TRPM1 prom inh inactive.
O=C(c1cc(S(=O)(=O)Nc2ccccc2F)c(Cl)cc1Cl)N1CCN(CCO)CC1 was read as esBAF inh inactive, Statin myotox sup inactive, MITF act inactive, Wnt bcat act inactive, LMP1 NFkB inh inactive and TRPM1 prom inh inactive.
O=C(Cn1nc(-c2ccc(Cl)cc2)ccc1=O)NCC1COCCO1 (stereo not given) was read as esBAF inh inactive, Statin myotox sup inactive, MITF act inactive, Wnt bcat act inactive, LMP1 NFkB inh inactive and TRPM1 prom inh inactive.
O=C(C[C@H]1C[C@H]2c3cc(NC(=O)NC4CCCC4)ccc3O[C@H]2[C@@H](CO)O1)NCc1ccc(Oc2ccccc2)cc1 was read as esBAF inh inactive and Statin myotox sup inactive.
For COc1ccc(-c2csc(N3CCN(c4cc(C)nc5ccccc45)CC3)n2)cc1OC the results were esBAF inh inactive, Statin myotox sup inactive, MITF act inactive, Wnt bcat act inactive, LMP1 NFkB inh inactive and TRPM1 prom inh 73.
Screening COc1ccc(CC(NC(C)=O)C(=O)NC2CCN(S(=O)(=O)c3ccc(NC(C)=O)cc3)CC2)cc1OC (stereo not given) returned MITF act inactive, Wnt bcat act inactive, LMP1 NFkB inh inactive and TRPM1 prom inh inactive.
Screening C[C@@H]1CN([C@H](C)CO)C(=O)Cc2cc(NS(=O)(=O)c3ccc(F)cc3)ccc2O[C@@H]1CN(C)Cc1ccc(-c2ccccc2)cc1 returned esBAF inh inactive and Statin myotox sup inactive.
Screening C/C(Cc1ccccc1)=N\NC(=O)CNC(=O)c1ccc(Cl)cc1Cl returned Wnt bcat act inactive, LMP1 NFkB inh inactive and TRPM1 prom inh inactive.
`C=CCn1c(SCC(=O)Nc2ccc(OC)cc2)nc2ccccc2c1=O` gave esBAF inh inactive, Statin myotox sup inactive, Wnt bcat act inactive, LMP1 NFkB inh inactive and TRPM1 prom inh inactive.
`Cc1nc(N2CCC3(CC2)OCCO3)c2nnn(Cc3ccccc3F)c2n1` gave esBAF inh inactive, Statin myotox sup 129.6, MITF act inactive, Wnt bcat act inactive, LMP1 NFkB inh inactive and TRPM1 prom inh inactive.
COC(=O)c1cc(C)nc(Nc2nc(C(N)Cc3ccc(F)cc3)cs2)n1 (stereo not given) was read as esBAF inh inactive, Statin myotox sup inactive and Wnt bcat act inactive.
For CC(C)CC(N)c1csc(NC(=O)C(c2ccccc2)c2ccccc2)n1 (stereo not given) the results were esBAF inh inactive, Statin myotox sup inactive and Wnt bcat act inactive.
`CN(C)c1ccnc(N(Cc2ccccc2)Cc2ccccc2)c1C#N` gave esBAF inh 74, Statin myotox sup inactive, MITF act inactive, LMP1 NFkB inh inactive and TRPM1 prom inh inactive.
Screening COc1ccccc1C(=O)NCc1ccc(-c2nc3ccccc3s2)cc1 returned MITF act inactive, Wnt bcat act inactive, LMP1 NFkB inh inactive and TRPM1 prom inh inactive.
CCc1ccc(CCC(=O)Nc2nnc(C)s2)o1 was read as esBAF inh inactive, Statin myotox sup inactive, MITF act inactive, LMP1 NFkB inh inactive and TRPM1 prom inh inactive.
`C[C@H](CO)N1C[C@H](C)[C@H](CN(C)Cc2ccccc2)OCCCC[C@H](C)Oc2ccc(NS(=O)(=O)c3ccc(F)cc3)cc2C1=O` gave esBAF inh inactive.
Screening CN1CCN(c2ccc(CNC(=O)c3ccc4c(c3)OCCO4)cc2)CC1 returned MITF act inactive, Wnt bcat act inactive, LMP1 NFkB inh inactive and TRPM1 prom inh inactive.
Screening CCCCNC(=O)COC(=O)c1cc2c(C)nn(-c3ccccc3)c2s1 returned MITF act inactive, LMP1 NFkB inh inactive and TRPM1 prom inh inactive.
For Cc1cc(O)c(C2=Nc3ccccc3SC(c3ccc(Cl)cc3)C2)c(=O)o1 (stereo not given) the results were MITF act inactive, LMP1 NFkB inh inactive and TRPM1 prom inh inactive.
`Cc1cc2c(=Cc3ccc(N(C)C)cc3)c3ccccc3n2[n+]1C` gave MITF act inactive, Wnt bcat act inactive, LMP1 NFkB inh inactive and TRPM1 prom inh 101.
`CCc1c(C)nc2cc(-c3ccc(Cl)cc3)[nH]n2c1=O` gave esBAF inh 56, Statin myotox sup inactive, Wnt bcat act inactive, LMP1 NFkB inh inactive and TRPM1 prom inh inactive.
`CC1CCc2nc(NC(=O)Cc3cccs3)sc2C1` (stereo not given) gave esBAF inh 58, MITF act 126, Wnt bcat act inactive, LMP1 NFkB inh inactive and TRPM1 prom inh inactive.
